Measurements published in the OligoGym collection.

What follows are sequences tested against CD300LG (assay: pooled miR-30 sensor sort-seq; sequence = guide strand). Settings: shRNA.
Further: reference of the scale not given here.

| Sequence | sensor-assay potency score (higher = more potent) |
| --- | --- |
| TCTTCTGCATAGATGGTGCCAG | -0.529 |
| TCTTCTTCTGCATAGATGGTGC | -0.808 |
| TTCCTGCACCAGTACTTCCGGT | -1.16 |
| TCTGTGTTAGACACCTACGTGC | 0.23 |
| TATCCCTGCAATGTGCACCTGA | 0.23 |
| TTCCCTGTAGGTGCACTGCAGG | -0.985 |
| TAGATGGTGCCAGAGCAGCGAG | -1.7 |
| TTCTTCTTCTGCATAGATGGTG | -0.287 |
| TTCTACTTTTCTCTCTAGCCAC | -0.61 |
| TTGGTGTCGCAGACAGAGCAGA | -1.29 |
| TTTTCTTCATCATTTTTCCAAA | -1.26 |
| TCCTGCACCAGTACTTCCGGTG | -1.28 |

These sequences were tested against CD320 in the same assay as above. Settings: shRNA.

| Sequence | sensor-assay potency score (higher = more potent) |
| --- | --- |
| TTCCGGGAGGATCTCATTGGTT | -1.44 |
| TAGTCCGAGGCCGAGCAGCAGC | -1.57 |
| AATGCAGTCATCGCTCAGCGTG | -1.16 |
| TCTGTTCTGACAGCAGCAGGGA | -0.673 |
| ATGCAGTCATCGCTCAGCGTGC | -1.64 |
| TCATCGCTGCCATCGCTGCAGT | -1.32 |
| TCGCTGCAGTCCAAGTCCCTGT | -1.39 |
| TTGCACTGAGCACCGCAGCAGC | -1.06 |
| TCCACAGCCGAGCTCGTCGCTG | -1.78 |
| TTCTGTTCTGACAGCAGCAGGG | -0.457 |
